Screens deposited in PubChem BioAssay by Emory University Molecular Libraries Screening Center.
Measles inh: inhibitors of measles virus growth in cells, primary screen, measles RdRp inhibitor project, cell-based, single point, HTS; infected Vero cells, GFP fluorescence, 64 h; hits give low values; z-score (no concentration beside the values); 0.1% of 33,000 active; in the data active = z-score below about -3
Numbers without * were called inactive. Many of the other results were omitted from the sample, so hits are more common in it than they were.

SMILES	Measles inh
O=C(OCc1ccccc1)c1cccc(N2C(=O)C3C4CCC(C4)C3C2=O)c1 (stereo unspecified)	0.3
COc1ccc(-c2cc(C(=O)NC(C)CCc3ccccc3)c3ccccc3n2)cc1 (stereo unspecified)	-0.87
c1coc(C2Nc3c(ccc4ccccc34)C3OCCC23)c1 (stereo unspecified)	-0.76
CCCCCSc1nc2ccccc2[nH]1	-0.16
COc1ccc(OC(=O)c2ccc(N3C(=O)C4C5CCC(C5)C4C3=O)cc2)cc1 (stereo unspecified)	0.48
COc1ccc(CC(=O)Nc2ccc(S(=O)(=O)Nc3nc(C)cc(C)n3)cc2)cc1	1.5
COc1ccc(C(=O)N2CCN(c3ccc([N+](=O)[O-])c(N4CCCCC4)c3)CC2)cc1	-2
CCc1ccc(NC(=O)C2CCN(C(=O)c3ccccc3C)CC2)cc1	-5*
COc1ccc(-c2cc(=O)[nH]c(Sc3c(-c4ccccc4)c4cc(Cl)ccc4[nH]c3=O)n2)cc1	-3.3*
CCc1ccc(CNC(=O)CCS(=O)(=O)Cc2ccc(Cl)cc2)cc1	0.09
Cc1ccc(CN2C(=O)C3C(C(=O)Nc4cccc(Cl)c4)C4C=CC3(O4)C2C(=O)NC2CCCC(C)C2C)cc1 (stereo unspecified)	-0.64
CC(=O)C1=NN(c2ccc(C)c(C)c2)C(c2ccc([N+](=O)[O-])o2)N1C(C)(C)C (stereo unspecified)	-1.5
Cc1cc(O)c(C(C)C)cc1NC(=O)Cn1nc(-c2ccc(C)c(S(=O)(=O)N3CCCCC3)c2)c2ccccc2c1=O	0.03
CCN(c1cccc(C)c1)S(=O)(=O)c1ccc2sc3c(=O)[nH]cnc3c2c1	0.68
COc1ccc([N+](=O)[O-])cc1NC(=O)c1cccc(F)c1	-5.2*
Cc1ccc(C2CC(C(F)(F)F)n3nc(C(=O)Nc4ccc(Cl)c(C(F)(F)F)c4)cc3N2)cc1 (stereo unspecified)	-1.3
Fc1ccc(-n2cc(-c3ccccc3)c3c(N4CCCCC4)ncnc32)cc1	0.79
Cc1nc2sc3c(c2c(=O)[nH]1)CCC3	0.5
CCOC(=O)C1=C(C)N=C2SC(C)C(=O)N2C1c1ccc(OCC)cc1 (stereo unspecified)	-0.91
N#Cc1ccc(N2C(=O)C3C4C=CC(C4)C3C2=O)cc1 (stereo unspecified)	0.54
CCc1ccc(C2C(C(=O)OCc3ccccc3)=C(C)N=C3SCCC(=O)N32)cc1 (stereo unspecified)	-0.45
Cc1ccccc1OCC(=O)Nc1cc(C(=O)Nc2ccccc2)ccc1Cl	-0.64
Cc1cc(C)c2c(N)c(C(=O)c3ccc4c(c3)OCO4)sc2n1	0.36
CCn1c(COc2ccccc2C)nc2ccccc21	-0.28
CCOC(=O)c1ccc(N2C(=O)c3ccc(C(=O)OCC(=O)c4ccccc4)cc3C2=O)cc1	-0.37
SMILES	Measles inh
COc1ccc(N=C2SC(C(=O)Nc3ccccc3Cl)CC(=O)N2Cc2ccc(F)cc2)cc1 (stereo unspecified)	6.6
CN(Cc1ccccc1)C(=O)C1CC=CCC1C(=O)N(C)Cc1ccccc1 (stereo unspecified)	2
CCc1cccc(NC(=O)c2nn(-c3ccc(C)cc3)c(=O)c3c2c2ccccc2n3C)c1	-0.24
CCOc1ccccc1NC(=O)CN1C(=O)C2C3C=CC(C3)C2C1=O (stereo unspecified)	1.3
CCOc1cc(Oc2ccc(C(F)(F)F)cc2Cl)ccc1N1C(=O)C=CC1=O	-1.4
CC(C)(C)c1cc(Br)ccc1OCCCN1CCOCC1	-3.3*
Cc1sc2ncn(CC(=O)NCCN3CCOCC3)c(=O)c2c1S(=O)(=O)N1CCOCC1	0.3
NS(=O)(=O)c1ccc(CCNC(=O)C2CCCN(S(=O)(=O)c3cccc4nsnc34)C2)cc1 (stereo unspecified)	-0.81
CC(C)c1ccc(NC(=O)c2cc(-c3cccs3)nc3ccccc23)cc1	-0.09
Cc1ccc2nc3c(cc2c1)CCN3C	-1.2
CCOc1ccc(NC(=O)CC23CC4CC(CC(C4)C2)C3)cc1	-0.82
COc1ccccc1OCCCCCCN1CCOCC1	-0.57
COc1nc(Cl)cc(C)c1C(=O)NCc1ccc(Cl)cc1	-0.85
CCN1CCN(C2CC(=O)N(c3ccc(Br)cc3)C2=O)CC1 (stereo unspecified)	7
Cc1ccc(N2C(=O)CC(NCCc3ccc(F)cc3)C2=O)cc1 (stereo unspecified)	-0.99
COc1cc2c(=O)n(CCc3ccccc3)c(=O)n(CC(=O)c3ccccc3)c2cc1OC	-0.51
COc1ccc(S(=O)(=O)N(CC(=O)Nc2ccc(C)c(Cl)c2)c2ccc(C)cc2)cc1	0.16
O=C(NCCN1CCOCC1)C1CCCN(S(=O)(=O)c2cccc3nsnc23)C1 (stereo unspecified)	-0.04
COc1ccc(N2C(=O)C3ON(c4ccc(Cl)cc4)C(c4cccs4)C3C2=O)cc1 (stereo unspecified)	-0.05
Cc1ccc(NC(=O)C2C3NC(=S)NC2(C)Oc2ccccc23)c(C)c1 (stereo unspecified)	-0.17
Cc1ccc(Cl)cc1NC(=O)c1cc(-c2cccs2)nc2ccccc12	-3*
CCN1CCN(c2cc(C)c3cc(NC(=O)Cc4cccc(C)c4)ccc3n2)CC1	-1.5
CC(=O)NC(c1ccc(C)cc1)c1cc([N+](=O)[O-])c2cccnc2c1O (stereo unspecified)	-3.4*
COc1ccccc1NC(=O)c1cccc([N+](=O)[O-])c1	-0.86
COCCCNC(=O)C1c2ccccc2C(=O)N(C)C1c1cccs1 (stereo unspecified)	0.69
SMILES	Measles inh
O=C(CSc1nnc(COc2ccccc2)o1)N1CCCc2ccccc21	0.53
Cc1ccc2oc(-c3ccc(NC(=O)COc4ccc(C)c(C)c4)cc3)nc2c1	0.25
O=C(Nc1cccnc1)c1cc(-c2cccs2)nc2ccccc12	0.73
O=C(NCCC1=CCCCC1)c1cc2c(=O)n3ccccc3nc2s1	0.89
O=C(Cn1c2ccccc2c(=O)c2ccc(Cl)cc21)Nc1ccc(Br)cn1	-0.01
CC1CC(C)(C)NC(=S)N1c1cccc(O)c1 (stereo unspecified)	-0.44
COc1ccc([N+](=O)[O-])cc1NC(=O)c1cccc(C(=O)Nc2cc([N+](=O)[O-])ccc2OC)c1	-0.38
CCN(CC)CCCC(C)Nc1ccnc2ccc([N+](=O)[O-])cc12 (stereo unspecified)	-0.13
CCN(CCNC(=O)C1CCCN(S(=O)(=O)c2cccc3nsnc23)C1)c1ccccc1 (stereo unspecified)	-3.3*
COc1cccc(-n2c(SCC(=O)NCc3ccc(F)cc3)nc3c([nH]c4ccccc43)c2=O)c1	-0.44
CCC(C)(C)C1CCc2sc3ncnc(NCCN4CCOCC4)c3c2C1 (stereo unspecified)	-0.92
Cc1ccc(-n2cc(-c3ccccc3)c3c(NCc4ccc5c(c4)OCO5)ncnc32)cc1Cl	0.9
Cc1ccc(-c2nn(-c3cc(N4CCNCC4)ccc3[N+](=O)[O-])c(=O)c3ccccc23)cc1C	-1.1
Cc1ccccc1C(=O)N1CCC(C(=O)Nc2ccccc2C(F)(F)F)CC1	0.84
O=C(Cc1ccccc1)Oc1ccc(N2C(=O)C3C4CCC(C4)C3C2=O)cc1 (stereo unspecified)	-6.4*
CCCCNC(=O)C1CCN(S(=O)(=O)N(CC)CC)CC1	-0.51
COc1ccc(Cc2c(Cl)ncnc2Cl)cc1	-0.43
CCN(c1ccccc1)S(=O)(=O)c1ccc(F)c(C(=O)Nc2ccc(C(C)C)cc2)c1	-0.61
COc1ccc(C)cc1NC(=O)C1CCN(C(=O)c2ccccc2C)CC1	-0.49
Cc1ccc(N=C2C(=O)Nc3ccc(C)c(Br)c32)cc1I	-1.1
COc1cc2c(=O)n(-c3ccc(C)cc3)c(=O)n(CC(=O)Nc3ccccc3)c2cc1OC	-0.43
COc1cccc(C(=O)Nc2ccc(S(=O)(=O)Nc3nc(C)cc(C)n3)cc2)c1	0.58
CCC(C)N1C(=O)C2C(C(=O)Nc3ccc(C)c(C)c3)C3C=CC2(O3)C1C(=O)NC1CCCC(C)C1C (stereo unspecified)	-0.42
COc1cccc(C(=O)N(c2ccccc2)C2CC(C)N(C(C)=O)c3ccccc32)c1 (stereo unspecified)	1.9
